Measurements as given in ChEMBL document CHEMBL3988442, “University of Dundee, Small-Polar-MMV Screening Library” (2021).
About 13,000 (27%) of roughly 48,000 compounds showed an effect of 50% or more. The list shows a part of the results.

test system: Wolbachia pipientis; assay: Anti-Wolbachia Cell-Based Screen; format: functional; parameters: scale not given: in the data most compounds retested in dose-response had high values; details: 5 µM

Compared with `Cc1noc(C[C@@H]2COC[C@H]3CN(S(=O)(=O)C4CC4)C[C@@H]23)n1`, `Cc1cc(CN(C)C(=O)CN2CC3(CCNCC3)OC2=O)no1` is lower in “Percent Effect” value: 6.683% for the first, -10.43% for the second.

First: Cc1ccc(S(=O)(=O)NC(C)C#N)cc1Br (configuration not stated)
Second: NS(=O)(=O)NCC1(c2ccccc2Br)CC1
The “Percent Effect” value of the first is lower: -6.675% for the first, -0.7264% for the second.

First: Fc1cccc(Nc2nc(N3CCCC3)nc3c2CNCC3)c1
Second: COc1cccc(Nc2nc(N3CCCC3)nc3c2CNCC3)c1.Cl
The “Percent Effect” value of the first is lower: 142.6% for the first, 154.5% for the second.

Compared with `CCOCCNc1nc(-c2ccncc2)nc2c1CCNCC2`, `c1csc(CCNc2nc(-c3ccncc3)nc3c2CCNCC3)c1` is lower in “Percent Effect” value: 0.459% for the first, -1.817% for the second.

First: COc1cccc(Nc2nc(-c3ccncc3)nc3c2CNCC3)c1.Cl
Second: COc1cccc(-n2ccc3nc(N4CCCC4)ncc3c2=O)c1
The “Percent Effect” value of the first is higher: 140.9% for the first, -5.391% for the second.

Going from `O=S(=O)(Nc1cnc(N2CCOCC2)nc1)c1cccc(F)c1` to `O=S(=O)(Nc1cnc(N2CCCC2)nc1)c1ccc(F)cc1F`, the “Percent Effect” value rises from -8.595% to 5.953%.

Going from `COc1ccc(CC(=O)Nc2c(C)nc(N3CCCC3)nc2C)cc1` to `COc1ccc(N2CCC(NCc3csc(C(C)C)n3)CC2)cc1`, the “Percent Effect” value falls from 3.23% to -0.6873%.

Going from `Cc1cc(CN(C)C(=O)NC2CCS(=O)(=O)C2)no1` (configuration not stated) to `Cc1cc(CN(C)C(=O)NC2CCN(Cc3ccccc3)C2)no1` (configuration not stated), the “Percent Effect” value falls from 4.321% to -11.75%.

First: Cc1ccc(Cl)cc1N1CCC(CNC(=O)CCn2ccnn2)C1 (configuration not stated)
Second: COc1ccc(NC(=O)CCC2CCCN(Cc3ncon3)C2)c(C)c1 (configuration not stated)
The “Percent Effect” value of the first is higher: 3.758% for the first, 0.05921% for the second.

First: Cn1ccnc1CN1C[C@H]2CN(S(C)(=O)=O)CCN2C1=O
Second: CC(C)COC(=O)N1CCN(C(=O)c2ccc3nccn3c2)CC1
The “Percent Effect” value of the first is lower: -9.259% for the first, -2.651% for the second.

Going from `Cc1ccccc1C(=O)N1CCN(c2ccc(-n3cncn3)nn2)CC1` to `O=C(N1CCCC(n2cncn2)C1)C1(c2ccc(Cl)cc2)CCC1` (configuration not stated), the “Percent Effect” value rises from 17.86% to 129.1%.

Going from `CN(C)S(=O)(=O)c1ccc(CN2CCCC2c2ccccc2)o1` (configuration not stated) to `Cc1ccccc1C1CCCN1Cc1ccc(S(=O)(=O)N(C)C)o1` (configuration not stated), the “Percent Effect” value rises from 8.974% to 160.2%.

Going from `COc1ccc(C2CCCN2Cc2ccc(S(=O)(=O)N(C)C)o2)cc1` (configuration not stated) to `CN(C)S(=O)(=O)c1ccc(CN2CCCC2c2ccsc2)o1` (configuration not stated), the “Percent Effect” value rises from 151.6% to 153.1%.

Going from `CN(C)S(=O)(=O)c1ccc(CN2CCCC2c2ccc[nH]2)o1` (configuration not stated) to `CN(C)S(=O)(=O)c1ccc(CN2CCCC2c2cccs2)o1` (configuration not stated), the “Percent Effect” value rises from -2.919% to 169.9%.

First: CN(Cc1ccco1)C(=O)CN1CCCC1c1cccs1 (configuration not stated)
Second: CN(CCC#N)C(=O)CN1CCCC1c1ccsc1 (configuration not stated)
The “Percent Effect” value of the first is lower: -12.25% for the first, 1.248% for the second.

Compared with `CN(C)S(=O)(=O)c1ccc(CN2CCC(c3ccccc3)C2)o1` (configuration not stated), `CN(C)S(=O)(=O)c1ccc(CN2CCCC2CO)o1` (configuration not stated) is higher in “Percent Effect” value: -9.641% for the first, -8.26% for the second.

First: c1cc(C2CCCN2Cc2nnnn2C2CC2)cs1 (configuration not stated)
Second: O=C(Cc1cccs1)N1CCc2nnc(COc3cncnc3)n2CC1
The “Percent Effect” value of the first is lower: -19.47% for the first, -9.187% for the second.

Compared with `Cc1nccc(-c2cccc(NCc3nc(C(C)C)no3)c2)n1`, `Cc1nnc(CN(C)CCCOc2cccc(Cl)c2)o1` is lower in “Percent Effect” value: 4.778% for the first, -9.851% for the second.

Compared with `O=c1[nH]nc(SCC2CCCO2)n1C1CC1` (configuration not stated), `Cc1cc(CN(C)C(=O)C2CCCN(C(N)=O)C2)no1` (configuration not stated) is higher in “Percent Effect” value: -2.947% for the first, 12.67% for the second.

Compared with `COC1CN(C(=O)CC(C)C)CCC(=O)N(C)c2ccccc21` (configuration not stated), `COC1CN(C(=O)OCC(C)C)CCC(=O)N(C)c2ccccc21` (configuration not stated) is lower in “Percent Effect” value: 94.68% for the first, 62.93% for the second.

Going from `Cc1ccccc1N1CCN(C2CCCN(C(=O)CCC(C)C)C2)CC1` (configuration not stated) to `CC1CCCN(c2ccccc2OCC(=O)N2CCOCC2)C1` (configuration not stated), the “Percent Effect” value falls from -1.858% to -4.736%.

First: COC1CN(C(=O)Cc2cccs2)CCC(=O)N(C)c2ccccc21 (configuration not stated)
Second: COC1CN(C(=O)CC(C)(C)C)CCC(=O)N(C)c2ccccc21 (configuration not stated)
The “Percent Effect” value of the first is higher: 113.3% for the first, 105.9% for the second.

Compared with `COc1ccc([C@@H]2CN(C(=O)Cc3cccs3)C[C@H]2NC(C)=O)cc1`, `COC1CN(C(=O)COC(C)=O)CCC(=O)N(C)c2ccccc21` (configuration not stated) is higher in “Percent Effect” value: 1.079% for the first, 92.83% for the second.

Going from `CCCN1CCN(Cc2cccc(OC)c2)[C@H]2CS(=O)(=O)C[C@H]21` to `Cc1cc(CN(C)C(=O)NCc2cccc(N3CCCC3=O)c2)no1`, the “Percent Effect” value rises from -4.68% to 2.405%.

Compared with `CCOCCN1CCN(C(C)C(=O)Nc2ccnn2C(C)C)CC1` (configuration not stated), `CC(C)c1cc(CN(C)C(=O)CN2CCNC2=O)no1` is higher in “Percent Effect” value: -7.106% for the first, 133% for the second.

Compared with `CC(C)C1CN(C(=O)c2cc(=O)[nH]c(=O)[nH]2)CCC(=O)N1CC1CC1` (configuration not stated), `CC(C)c1cc(CN(C)C(=O)CN2CCCCC2=O)no1` is higher in “Percent Effect” value: 7.498% for the first, 112.2% for the second.

Going from `O=C(N1CCCC(n2cncn2)C1)C1(c2cccc(F)c2)CCC1` (configuration not stated) to `O=C(N1CCCC(n2cncn2)C1)C1(c2cccc(F)c2)CC1` (configuration not stated), the “Percent Effect” value falls from 131.6% to 123%.

Compared with `O=C(c1ccn[nH]1)N1CCCC(n2cncn2)C1` (configuration not stated), `Cc1cc(C)cc(C2(C(=O)N3CCCC(n4cncn4)C3)CC2)c1` (configuration not stated) is lower in “Percent Effect” value: 8.656% for the first, 4.808% for the second.

First: O=C(N1CCOCC(O)C1)C1(c2ccc(Cl)cc2)CCC1 (configuration not stated)
Second: O=C(N1CCCC(n2cncn2)C1)C1(c2cccc(F)c2)CCCC1 (configuration not stated)
The “Percent Effect” value of the first is lower: -14.09% for the first, 112.9% for the second.

Going from `O=C(N1CCC(Oc2ccncc2)C1)C1(c2cccc(F)c2)CC1` (configuration not stated) to `CC(C)N1C[C@@H](F)[C@@H](OCc2nc3ncccc3[nH]2)C1`, the “Percent Effect” value falls from -3.42% to -12.53%.

Going from `COc1ccccc1N1CCC(N2CCOC(C(F)(F)F)C2)CC1` (configuration not stated) to `CC(C)c1cc(CN(C)C(=O)CN2CCC(C(N)=O)CC2)no1`, the “Percent Effect” value rises from 10.11% to 136.4%.

Going from `CCc1cc(CN(C)C(=O)CN2CC3(CCNCC3)OC2=O)on1` to `Cc1cc(CN(C)C(=O)CN2CCCCCC2=O)no1`, the “Percent Effect” value rises from 3.162% to 104.9%.

Going from `Cc1nc(CCN(C)C(=O)CN2CCCCCC2)no1` to `Cc1ncsc1CCN(C)C(=O)CN1CCCCC1=O`, the “Percent Effect” value rises from 5.465% to 17.08%.

In the case of `CN(Cc1cc(C2CC2)on1)C(=O)CN1C(=O)OC(C)(C)C1=O`, the “Percent Effect” value is reported as -4.246%.
